sPLA2-III inh: Blocks human group III sPLA2 activity | Q9NZ20 | actives 0.56% (n = 370,000) | QFRET BODIPY PC-A2 liposome hydrolysis, fluorescence | AID 743126 | inhibition, % at 12.2 µM;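 active means inhibition above mean plus 3 SD of compounds lying within the high and low control bounds, cut at about 19% in these data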;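 further: 0% = median of test compound wells and 100% = no enzyme DMSO wells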
AI-2 QS mod: modulators of Vibrio harveyi AI-2 quorum sensing system. Vibrio harveyi JMH597 AI-2 luminescence/OD600 ratio, 9 h; hits give low values; strain lacks LuxN and CqsS sensors; 0 = neutral-control median. activity change, % at 7.5 µM. actives 0.4% (n = 300,000); in the data active means activity change below about -75%, passing the limit was not always enough; inconclusive means no clear call, values can overlap the other calls;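 further: luminescence divided by OD600 gain over 9 h not by final OD600 alone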
Rin1-Abl PPI inh: human Rin1-Abl interaction inhibition; P00519+Q13671; TR-FRET Rin1/Abl binding, biochemical; inhibition, % at 7.35 µM; actives 0.4% (n = 360,000); in the data active means inhibition above about 5%, passing the limit was not always enough
Target sequence (P00519 whole entry, looked up): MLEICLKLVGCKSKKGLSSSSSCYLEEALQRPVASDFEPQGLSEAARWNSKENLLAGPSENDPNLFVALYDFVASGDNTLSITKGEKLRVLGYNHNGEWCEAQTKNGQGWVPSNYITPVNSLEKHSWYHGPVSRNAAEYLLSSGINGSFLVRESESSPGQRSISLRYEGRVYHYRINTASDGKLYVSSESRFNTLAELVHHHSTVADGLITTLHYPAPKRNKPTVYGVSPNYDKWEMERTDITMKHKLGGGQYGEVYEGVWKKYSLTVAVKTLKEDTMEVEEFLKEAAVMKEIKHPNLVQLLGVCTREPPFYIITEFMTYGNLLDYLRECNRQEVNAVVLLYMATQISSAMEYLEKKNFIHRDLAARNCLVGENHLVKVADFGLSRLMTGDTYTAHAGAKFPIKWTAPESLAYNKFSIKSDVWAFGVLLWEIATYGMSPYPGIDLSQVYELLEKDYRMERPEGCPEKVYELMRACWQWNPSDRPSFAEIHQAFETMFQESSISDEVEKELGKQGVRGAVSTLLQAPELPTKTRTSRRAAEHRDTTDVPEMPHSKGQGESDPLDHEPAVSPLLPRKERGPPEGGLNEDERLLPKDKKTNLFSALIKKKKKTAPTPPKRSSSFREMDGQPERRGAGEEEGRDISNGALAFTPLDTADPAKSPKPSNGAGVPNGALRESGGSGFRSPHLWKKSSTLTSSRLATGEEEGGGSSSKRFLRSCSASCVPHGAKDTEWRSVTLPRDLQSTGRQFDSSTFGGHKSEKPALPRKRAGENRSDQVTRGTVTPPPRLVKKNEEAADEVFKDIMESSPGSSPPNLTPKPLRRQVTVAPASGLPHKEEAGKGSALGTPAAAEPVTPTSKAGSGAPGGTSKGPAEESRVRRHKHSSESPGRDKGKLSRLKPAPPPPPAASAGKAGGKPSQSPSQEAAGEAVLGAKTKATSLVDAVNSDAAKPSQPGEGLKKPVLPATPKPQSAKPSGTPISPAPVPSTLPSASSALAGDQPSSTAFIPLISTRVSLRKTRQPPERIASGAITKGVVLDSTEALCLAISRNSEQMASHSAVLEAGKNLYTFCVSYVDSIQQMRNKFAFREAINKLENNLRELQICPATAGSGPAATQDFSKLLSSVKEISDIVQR
Target sequence (Q13671 whole entry, looked up): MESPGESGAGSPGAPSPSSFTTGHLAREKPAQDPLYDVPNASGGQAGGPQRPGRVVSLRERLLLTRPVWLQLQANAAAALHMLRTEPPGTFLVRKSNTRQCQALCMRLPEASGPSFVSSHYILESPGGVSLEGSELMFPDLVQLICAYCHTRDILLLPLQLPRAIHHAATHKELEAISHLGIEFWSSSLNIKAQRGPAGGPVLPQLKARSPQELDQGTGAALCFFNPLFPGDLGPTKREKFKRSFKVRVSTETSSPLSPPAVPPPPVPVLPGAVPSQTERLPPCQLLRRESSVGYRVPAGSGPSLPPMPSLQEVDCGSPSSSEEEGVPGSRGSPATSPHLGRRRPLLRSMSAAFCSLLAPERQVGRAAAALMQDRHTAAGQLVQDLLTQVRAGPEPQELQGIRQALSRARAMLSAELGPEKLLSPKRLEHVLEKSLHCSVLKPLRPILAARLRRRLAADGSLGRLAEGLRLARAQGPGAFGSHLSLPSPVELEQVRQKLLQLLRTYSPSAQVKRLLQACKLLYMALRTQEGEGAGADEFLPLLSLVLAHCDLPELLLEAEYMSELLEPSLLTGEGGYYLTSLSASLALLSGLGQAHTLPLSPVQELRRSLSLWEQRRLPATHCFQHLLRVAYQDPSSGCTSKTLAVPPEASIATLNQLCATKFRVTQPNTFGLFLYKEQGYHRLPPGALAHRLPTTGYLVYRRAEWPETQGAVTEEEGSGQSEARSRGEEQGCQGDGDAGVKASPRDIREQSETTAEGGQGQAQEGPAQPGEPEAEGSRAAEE
ARNT-TACC3 inh: disruptors of human ARNT/TACC3 interaction; Q9Y6A5; AlphaScreen His-ARNT PAS-B/GST-TACC3 binding, luminescence; TACC3 fragment carries E629A point mutation; inhibition, % at 9.99 µM; actives 0.66% (n = 390,000); AID 623870;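 active means mean inhibition of replicates at least 50% and at least half of replicates each reaching 50%; inconclusive means half or more replicates reach 50% but mean below 50%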;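 further: 0% = complete ARNT plus TACC3 wells and 100% = ARNT alone without TACC3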
* marks the source's active call; other numbers are inactive results; ? = inconclusive; / = no result given; + = active, no number. A selection: hits, their analogues and other compounds. The true share with any hit is near 1.5%.

SMILES	sPLA2-III inh	AI-2 QS mod	Rin1-Abl PPI inh	ARNT-TACC3 inh
C[C@@H]1CN([C@@H](C)CO)C(=O)c2cc(NS(=O)(=O)c3cn(C)cn3)ccc2O[C@@H]1CN(C)C(=O)Nc1ccccc1	/	/	/	-6
O=C(NN=C1C2CC3CC(C2)CC1C3)c1ccncc1	-2	5	0	4
CC(C)c1ccc(NS(=O)(=O)c2ccc3c(c2)NC(=O)CO3)cc1	-31	-85*	1	5
Cc1nc2ccccc2n1CC(=O)N/N=C\c1ccccn1	0	19	4	40*
O=C(O)C[C@H]1C=C[C@@H](NC(=O)Nc2cc(F)ccc2F)[C@H](CO)O1	/	/	/	-10
CCCn1c(=O)c2c(nc3n2CCCN3Cc2ccccc2)n(C)c1=O	8	5	2	49*
O=C1CSC(=S)N1N=Cc1c(O)ccc2ccccc12	12	/	3	68*
C[C@H]1CN([C@@H](C)CO)S(=O)(=O)c2ccc(-c3cccc(F)c3)cc2O[C@H]1CN(C)S(=O)(=O)c1ccccc1	/	/	/	-5
CC(=O)N(C)C[C@H]1Oc2ncc(C#CCc3ccccc3)cc2C(=O)N([C@@H](C)CO)C[C@@H]1C	/	/	/	23
COc1cccc(/C=N/N2C(=O)CSC2=S)c1O	-4	12	-4	67*
O=C(/C=C/c1ccccc1)NCCC1=CCCCC1	0	-86*	-3	-1
S=C(NCc1ccco1)Nc1cc(-c2ccccc2)[nH]n1	2	-81*	1	2
COC(=O)C1=CN(Cc2ccc(OC)cc2)C=C(C(=O)OC)C1c1cc(OC)c(OC)c(OC)c1	/	10	1	+
COc1cc(N)c2ncccc2c1OC	7	/	2	23
CC1CCN(S(=O)(=O)c2ccc(NC(=O)CN3C(=O)NC(C)(c4ccccc4)C3=O)cc2)CC1 (stereo not drawn)	-33	-79*	4	-3
O=C(Oc1cccc2cccnc12)c1ccco1	-1	-9	1	54*
O=C(Nc1ccc(N2CCOCC2)c(Cl)c1)c1ncn[nH]1	-5	28	6	58*
CCN1CCN(C(c2cccs2)C(C)NC(=S)NC2CCCCC2)CC1 (stereo not drawn)	12	1	-2	3
CN(C)S(=O)(=O)c1ccc(NC(=S)NC(=O)C2CCC2)cc1	8	-76*	1	-6
O=C(C[C@@H]1C=C[C@@H](NS(=O)(=O)c2ccc(F)cc2)[C@H](CO)O1)N1CCC(Cc2ccccc2)CC1	/	/	/	-1
CCOc1c(Cl)cc(CNCc2ccccn2)cc1OC	14	22	-2	49*
Cc1ccc(NC(=O)CN2C(=O)NC3(CCc4ccccc43)C2=O)cc1 (stereo not drawn)	-1	-90*	0	-4
Cc1ccc(S(=O)(=O)N(C)C[C@H]2Oc3ncc(-c4ccccc4)cc3C(=O)N([C@H](C)CO)C[C@H]2C)cc1	/	/	/	-4
C[C@H](O)C#Cc1cnc2c(c1)C(=O)N([C@@H](C)CO)C[C@H](C)[C@H](CN(C)C(=O)c1ccc(F)cc1)O2	/	/	/	-2
O=Nc1c(O)ccc2cc(S(=O)(=O)O)ccc12	/	/	9	18*
SMILES	sPLA2-III inh	AI-2 QS mod	Rin1-Abl PPI inh	ARNT-TACC3 inh
CC(=O)N[C@@H]1CC[C@H](CCNC(=O)C2CC2)O[C@H]1CO	/	/	/	-13
O=C(N/N=C/c1ccc(O)cc1O)c1ccncc1	-2	101	-1	74*
CCCN1[C@@H]2c3ccc(-c4ccccc4F)c(=O)n3C[C@@H]2[C@@H](CO)[C@@H]1C(=O)N1CCN(C)CC1	/	/	/	2
C[C@H]1CN([C@@H](C)CO)C(=O)c2cccc(NS(=O)(=O)c3ccc(F)cc3)c2O[C@@H]1CN(C)Cc1ccc(C(=O)O)cc1	/	/	/	-19
FC(F)(F)c1cccc(OCc2nnc3n2CCC3)c1	-1	17	-4	-1
COc1ccc(OC)c(N2C(=O)c3cccnc3C2=O)c1	8	6	3	47*
COc1ccc(S(=O)(=O)Nc2ccc3c(c2)C(=O)N([C@@H](C)CO)C[C@H](C)[C@@H](CN(C)C(=O)Nc2ccc(F)cc2)OCCCC[C@H](C)O3)cc1	/	/	/	-5
O=C1C(=C(c2ccccc2)c2ccccc2)Nc2ccccc21	-10	15	-8	8
Cc1ccc(NC(=O)CNCc2cccs2)cc1Br	-1	-76*	3	6
COc1cc([N+](=O)[O-])cc(/C=N\NC(=O)C2COc3ccccc3O2)c1O (stereo not drawn)	6	?	-1	72*
COCC(=O)N1CC[C@H]2[C@H](CO)Nc3ccc(C#Cc4ccccc4)cc3[C@H]21	/	/	/	0
CCOc1ccc(NC(=O)c2c(NC(=O)CNCCN3CCOCC3)sc3c2CCC3)cc1	-5	-10	-3	64*
Cc1ccc(C)c(CSc2nnc(-c3cccnc3)o2)c1	-4	-80*	-2	-10
Cc1nn(CC(=O)Nc2ccccc2)c(=O)c2ccccc12	6	-88*	-3	27
CCOC(=O)C1=C(c2ccccc2)NC(=S)NC1c1cccc([N+](=O)[O-])c1 (stereo not drawn)	16	8	-4	-2
O=C(Nc1nnc(SCc2ccc(F)cc2)s1)c1cccnc1Cl	-18	-34	2	-3
CC(C)(C)C1=Nn2c(nnc2-c2ccccn2)SC1	5	27	3	72*
O=C([C@@H]1[C@@H](CO)[C@@H]2Cn3c(ccc(-c4ccccc4)c3=O)[C@@H]2N1Cc1cocn1)N1CCCCC1	/	/	/	-6
Cc1[nH]n(-c2ccccc2)c(=O)c1N=Nc1c(O)cc(S(=O)(=O)N(C)C)c2ccccc12	31*	1	5	13
O=C(N/N=C/c1ccccn1)c1ccncc1	4	14	-3	69*
Oc1ccc(Br)cc1CNc1cccc2cccnc12	-15	2	-2	49*
COC(=O)c1cn(NC(=O)c2cnccn2)c(=O)c2ccccc12	4	73	2	63*
O=C(N/N=C/c1cc(Br)ccc1O)C(c1ccncc1)N1CCOCC1 (stereo not drawn)	-9	62	-6	58*
O=C(CC1CC1)Nc1ccc2c(c1)[C@H]1C[C@@H](CC(=O)NC3CCCC3)O[C@@H](CO)[C@H]1O2	/	/	/	-2
Cc1nc2ccc(C(=O)N/N=C/c3ccccc3O)cc2[nH]1	5	/	2	93*
SMILES	sPLA2-III inh	AI-2 QS mod	Rin1-Abl PPI inh	ARNT-TACC3 inh
COc1ccc(C(=O)NCCS(=O)(=O)NCc2ccccc2)cc1	-2	-4	0	-2
CCN1[C@@H]2Cn3c(ccc(C4=CCCCC4)c3=O)[C@H]1[C@@H](C(=O)NCCc1ccncc1)[C@@H]2CO	/	/	/	-4
C[C@H](CO)N1C[C@H](C)[C@@H](CN(C)C(=O)Nc2ccccc2)Oc2ccc(NS(=O)(=O)c3cn(C)cn3)cc2CC1=O	/	/	/	-5
Cc1cccc2nc(CSc3nc4ccccc4o3)cn12	-1	-93*	-1	5
O=C(NCCc1ccccn1)c1ccc(OC(F)F)cc1	1	5	1	-6
C[C@@H]1CCCCO[C@@H](CN(C)C(=O)c2ccccc2)[C@H](C)CN([C@H](C)CO)C(=O)c2cc(NC(=O)Nc3ccc(C(F)(F)F)cc3)ccc2O1	/	/	/	7
CC(=O)Nc1ccc(OCC(=O)N2CCc3ccccc3C2)cc1	2	21	-1	5
c1ccc(-c2nnc(-c3ccccn3)nc2NC2CCCCC2)cc1	-4	-17	-12	/
CC(C)(C)OC(=O)N1CCC(C(=O)Nc2ccc(C(=O)N3CCOCC3)cc2)CC1	6	/	8	-6
Cc1[nH]n(-c2ccccc2)c(=O)c1/C=N\NC(=O)C1COc2ccccc2O1 (stereo not drawn)	-5	31	-6	61*
CCCc1cc(CN2CCOCC2)c(O)c(CN2CCOCC2)c1O	10	/	0	-5

Bioassay records (PubChem)
